Screening data (PubChem BioAssay)
Only some compounds are listed: those with a hit (about 2.1% of all), similar ones and a draw of the others.
PLC-gamma1 inh: inhibitors of human phospholipase C gamma1; purified PLC-gamma1, fluorogenic substrate, fluorescence; inhibition, % at 12.2 µM; 370,000 compounds, 0.84% hits; AID 720700
PLCb3 inh: inhibitors of human phospholipase C beta3 | Q01970 | Purified PLC-beta3, fluorogenic substrate, fluorescence | inhibition, % at 12.2 µM | 370,000 compounds, 0.18% hits; in the data active = inhibition above about 11%;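 note: 0% = median of compound wells on plate and 100% = full blocker control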
Rce1 inhib: inhibitors of yeast Ras-converting enzyme | calls only | yeast membranes, quenched prenylated peptide cleavage fluorescence | AID 2563 | Q03530 | 290,000 compounds, 0.27% hits;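 active = fall in fluorescence gain of 50% or more versus controls, with final raw signal at or below 3038400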;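 note: plate controls were neutral control wells for no effect and wells lacking membranes for full effect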
Target sequence (Q03530 whole entry, looked up): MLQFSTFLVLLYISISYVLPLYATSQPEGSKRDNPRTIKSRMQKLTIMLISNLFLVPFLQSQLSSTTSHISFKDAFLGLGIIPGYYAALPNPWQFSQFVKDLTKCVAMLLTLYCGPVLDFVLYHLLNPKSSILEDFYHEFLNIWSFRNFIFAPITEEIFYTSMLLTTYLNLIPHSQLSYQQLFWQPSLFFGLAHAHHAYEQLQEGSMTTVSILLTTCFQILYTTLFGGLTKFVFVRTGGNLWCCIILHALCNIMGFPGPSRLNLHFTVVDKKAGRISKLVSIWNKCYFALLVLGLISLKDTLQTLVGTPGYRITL
ADAM10 inh: inhibitors of human ADAM10; O14672; recombinant ADAM10, EDANS/DABCYL FRET peptide cleavage, 3 h; inhibition, % at 7 µM; 370,000 compounds, 0.62% hits; AID 720582;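 active = inhibition above a per-campaign cutoff equal to the mean of compounds falling between control-based bounds plus 3 SD, cut at about 20% in these data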;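 note: 0% = DMSO wells while the 100% control is not disclosed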
ADAM17 inh: inhibits human ADAM17; P78536; recombinant ADAM17, EDANS/DABCYL FRET peptide cleavage; inhibition, % at 6.95 µM; 370,000 compounds, 0.83% hits; AID 720648;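 active = inhibition above the mean of compounds lying between control limits plus 3 SD, set per campaign, cut at about 8.5% in these data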;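 note: 0% = DMSO-only wells as the low control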
PLCg1 ctr: counter-screen for PLC-beta3 inhibitors: inhibitors of human PLC-gamma1; inhibition, % at 12.3 µM; purified PLC-gamma1, fluorogenic substrate, fluorescence; shares compounds with PLC-gamma1 inh; 3,300 compounds, 3.1% hits
PLCb3 confirm: confirmation of human PLC-beta3 inhibitors. shares compounds with PLC-gamma1 inh. purified PLC-beta3, fluorogenic substrate fluorescence. inhibition, % at 12.3 µM. 3,300 compounds, 1% hits. AID 743261; in the data active = inhibition above about 11%
* marks the source's active call; other numbers are inactive results. Cut-off read from the data, not from the text of the source, unless noted: active = inhibition above about 9.5%; inactive = the rest.

Screening O=C1CN(S(=O)(=O)c2cccc(C(=O)O)c2)c2ccccc2N1 returned PLC-gamma1 inh -13.8, PLCb3 inh -27.2, Rce1 inhib inactive, ADAM10 inh -4.5 and ADAM17 inh -1.2.
`COc1cc(/C=C/C(=O)c2ccc3c(c2)OCCO3)cc(Br)c1OCC(=O)N(C)C` gave PLC-gamma1 inh -34.4, PLCb3 inh -54.9, Rce1 inhib inactive, ADAM10 inh 15.7 and ADAM17 inh 4.3.
`COc1ccc(CN(C)S(=O)(=O)c2nnc(NC(=O)c3cccc(C)c3)s2)cc1OC` gave PLC-gamma1 inh -60.6, PLCb3 inh -93.2, Rce1 inhib inactive, ADAM10 inh 1.2 and ADAM17 inh 0.1.
For CCN(CC)C(=O)[C@H]1C[C@@H]2[C@H](C[C@@H](c3ccccc3)[C@H]1C)N(c1ccc(F)cc1)C(=O)N2C/C=C(\C)CCC=C(C)C the results were PLC-gamma1 inh 5.6, PLCb3 inh -6.3, ADAM10 inh -10.1 and ADAM17 inh 0.8.
`CN1CCN(C(c2cccnc2)c2ccc3cccnc3c2O)CC1` (stereo unspecified) gave Rce1 inhib inactive.
Screening CC(=O)c1ccc(OC(C)C)c(CSC(=N)N)c1 returned PLC-gamma1 inh 12.0*, PLCb3 inh 12.0*, Rce1 inhib inactive, ADAM10 inh 6.7, ADAM17 inh -2.0, PLCg1 ctr -5.2 and PLCb3 confirm -0.4.
`CCOC(=O)C(CCCOc1ccccc1C)C(=O)OCC` gave PLC-gamma1 inh 11.9*, PLCb3 inh -11.2, ADAM10 inh 6.8, ADAM17 inh 6.3, PLCg1 ctr -5.4 and PLCb3 confirm -2.1.
`Cc1cc(C)nc(SCc2nnc(SCC(=O)Nc3nc(-c4ccccc4)cs3)n2-c2ccccc2)n1` gave PLC-gamma1 inh 11.4*, PLCb3 inh 6.8, Rce1 inhib inactive, ADAM10 inh 12.1, ADAM17 inh 6.1, PLCg1 ctr -2.8 and PLCb3 confirm 0.1.
O=C(NNC(=O)C1CC1)c1ccc(F)cc1F was read as PLC-gamma1 inh -18.5, PLCb3 inh 1.2, ADAM10 inh -13.6 and ADAM17 inh -5.7.
`Cc1ccc(S(=O)(=O)NCC2NCCc3ccccc32)cc1` (stereo unspecified) gave PLC-gamma1 inh -22.1, PLCb3 inh -25.0, Rce1 inhib inactive, ADAM10 inh -17.4 and ADAM17 inh -6.8.
For O=C(O)c1ccc(-n2nnnc2SCc2cccc(Br)c2)cc1 the results were PLC-gamma1 inh 1.0, PLCb3 inh -2.9, Rce1 inhib inactive, ADAM10 inh -1.8 and ADAM17 inh -3.0.
For Cc1cc(C)c2c(=O)[nH]n(C3CC(C)N(C)CC3C)c2n1 (stereo unspecified) the results were PLC-gamma1 inh 9.7*, PLCb3 inh -2.3, Rce1 inhib inactive, ADAM10 inh -7.2, ADAM17 inh 1.4, PLCg1 ctr 1.9 and PLCb3 confirm -5.2.
O=C(Nc1ccc(Cl)cn1)c1ccc(COc2ccccc2Br)o1 was read as PLC-gamma1 inh -1.8, PLCb3 inh -7.4, Rce1 inhib inactive, ADAM10 inh 5.4 and ADAM17 inh 2.5.
For CCOC(CNC(=O)Cn1nc(C)c2ccccc21)OCC the results were PLC-gamma1 inh 9.9*, PLCb3 inh 0.5, Rce1 inhib inactive, ADAM10 inh 3.9, ADAM17 inh 2.0, PLCg1 ctr -1.8 and PLCb3 confirm 2.2.
CC(C)CN1C(=O)NC(NC(=O)c2cccnc2)(C(F)(F)F)C1=O (stereo unspecified) was read as PLC-gamma1 inh 10.8*, PLCb3 inh 7.2, ADAM10 inh 16.2, ADAM17 inh 5.9, PLCg1 ctr -4.9 and PLCb3 confirm 0.7.
Screening CS(=O)(=O)c1cccc(C(=O)OCC(=O)Nc2ccc3c(c2)OCO3)c1 returned PLC-gamma1 inh 1.1, PLCb3 inh -5.0, ADAM10 inh -8.7 and ADAM17 inh -6.3.
For O=[N+]([O-])c1cc(Cc2ccccc2)cc(C=Nc2ccc(N3CCOCC3)cc2)c1O the results were Rce1 inhib inactive.
Screening O=C1/C(=C/c2cccc([N+](=O)[O-])c2)CCc2ccccc21 returned PLC-gamma1 inh 5.0, PLCb3 inh -5.1, Rce1 inhib inactive, ADAM10 inh 3.6 and ADAM17 inh -0.8.
CC1CCN(C(=O)CN2C(=O)NC(c3ccccc3)(c3ccccc3)C2=O)CC1 was read as PLC-gamma1 inh 12.9*, PLCb3 inh 2.1, ADAM10 inh -4.3, ADAM17 inh 5.2, PLCg1 ctr -6.3 and PLCb3 confirm -1.1.
`CCOc1ccc(NC(=O)C2CCCN2S(=O)(=O)c2ccc(OCC)cc2)cc1` (stereo unspecified) gave PLC-gamma1 inh 12.3*, PLCb3 inh -5.5, Rce1 inhib inactive, ADAM10 inh 13.8, ADAM17 inh 5.7, PLCg1 ctr -1.3 and PLCb3 confirm 3.5.
For Cc1ccc(NC(=O)N2CCCC2C(=O)NCc2cccs2)cc1 (stereo unspecified) the results were PLC-gamma1 inh 2.7, PLCb3 inh 8.3, Rce1 inhib inactive, ADAM10 inh 9.7 and ADAM17 inh -41.6.
`Nc1nc(=O)n([C@@H]2CS[C@H](CO)O2)cc1F` gave PLC-gamma1 inh 14.2*, PLCb3 inh 13.8*, ADAM10 inh 6.7, ADAM17 inh 0.2, PLCg1 ctr -0.9 and PLCb3 confirm -0.9.
For COC(=O)C1=C(C)N(Cc2ccccc2)C(=NCc2cccc(C(F)(F)F)c2)N[C@H]1c1cccc(F)c1 the results were PLC-gamma1 inh 12.8*, PLCb3 inh 3.4, Rce1 inhib inactive, ADAM10 inh 2.0, ADAM17 inh 0.2, PLCg1 ctr -7.2 and PLCb3 confirm -8.9.
Screening Nc1c(Br)cc2c([nH]c(=O)c3ccccc32)c1Br returned PLC-gamma1 inh -1.8, PLCb3 inh -5.5, ADAM10 inh -7.0 and ADAM17 inh -5.6.
COc1cccc(Cn2cnc3c(NS(=O)(=O)c4ccc(Cl)cc4Cl)c(C)c(C)cc32)c1 was read as PLC-gamma1 inh -1.6, PLCb3 inh -0.1, Rce1 inhib inactive, ADAM10 inh 11.9 and ADAM17 inh 1.2.
`CCOC(=O)c1c(NC(=O)C2CCCN(S(=O)(=O)c3ccc(C)cc3)C2)sc2c1CCCC2` (stereo unspecified) gave PLC-gamma1 inh 14.8*, PLCb3 inh 1.2, Rce1 inhib inactive, ADAM10 inh 3.8, ADAM17 inh 1.5, PLCg1 ctr -6.2 and PLCb3 confirm -1.8.
For CC1CCC(C(C)C)C(OC(=O)C[n+]2cc(-c3ccc(Cl)cc3)n3c2CCC3)C1 (stereo unspecified) the results were PLC-gamma1 inh 9.9*, PLCb3 inh -3.4, Rce1 inhib inactive, ADAM10 inh -2.4, ADAM17 inh -0.6, PLCg1 ctr -2.6 and PLCb3 confirm -0.8.
